# Experimental data: PubChem BioAssay AID720565 (National Center for Advancing Translational Sciences (NCATS), 2013)
# Results filed as inconclusive are left out. Calls of active or inactive are those of the source. The call rests on the fitted dose curve; in most records, active means well fitted activation curve with a large enough effect; inconclusive means small, poorly fitted or top-dose-only effect; inactive means no such curve, though single readings can be large or run the other way.
# Assay: qHTS for small molecules that induce genotoxicity in ELG1 expressing cells: Confirmatory Assay for Cherry-picked Compounds; further: nearly all actives have a fitted effect of over 35% in size
# Conditions: ELG1-luciferase reporter cells, luminescence, 16 h; series mostly up to 46.1 µM
# In short: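 Cells carrying the ELG1-luciferase reporter were exposed to compound for 16 hr at 37 C, 5% CO2, at 2,000 cells per well. Rise in luciferase activity, read with ONE-Glo after 30 min at room temperature, indicates genotoxic stress.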
# Potency means the concentration at half of the fitted maximal effect.
row,Compound,Potency
1,COc1ccc(/C=C2\Oc3ccccc3C2=O)cc1,0.996 µM (active)
2,CC(=O)c1c(C)[nH]c(C(=O)Nc2cccc(S(=O)(=O)N3CCCC3)c2)c1C,15.8 µM (active)
3,Cn1c2ccccc2c(=O)c2cc(NCCCN3CCOCC3)ccc21,17.7 µM (active)
4,Cc1ccc2c(c1)sc1nc(=O)n(-c3ccc(Cl)c(Cl)c3)c(=O)n12,inactive
5,Cc1cc2cc3c(cc2nc1SCC(=O)N1CCOCC1)OCO3,inactive
6,Cc1ccc(OCC(=O)Nc2ccc(-c3nc4ncccc4o3)cc2)cc1,28.1 µM (active)
7,Cc1ccc2nc(-c3ccc(C)c(NC(=O)COc4ccc(Br)cc4)c3)oc2c1,2.5 µM (active)
8,Fc1ccc2cc(CCO[C@H]3CCCCO3)ncc2c1,3.97 µM (active)
9,CC(=O)Nc1ccc(/C=C/c2sc3ccccc3[n+]2CCCCI)cc1,22.3 µM (active)
10,N#Cc1cc2cc3c(cc2nc1SCC(=O)N1CCOCC1)OCCO3,0.889 µM (active)
11,Cc1ccnc(NC(=S)N2CCN(c3ccc(N)cc3)CC2)c1,14.1 µM (active)
12,CC(=O)Oc1ccc(-c2nc(-c3ccccc3)no2)cc1,2.81 µM (active)
13,CCN(CC)S(=O)(=O)c1ccc(N2CCOCC2)c(NC(=O)c2[nH]c(C)c(C(C)=O)c2C)c1,12.5 µM (active)
14,COc1ccc(C2CC(c3ccncc3)=NN2c2ccc(S(N)(=O)=O)cc2)cc1 (stereo not drawn),17.7 µM (active)
15,Cc1ccc(S(=O)(=O)Nc2cc3c4c(c2)CCN4C(=O)CC3)cc1,22.3 µM (active)
16,COc1ccc(-c2nnc(SC(C)C(=O)Nc3cccc(Cl)c3)o2)cc1 (stereo not drawn),12.5 µM (active)
17,COc1ccc2c(C)cc(SCC(=O)N3CCOCC3)nc2c1,inactive
18,O=c1c2ccccc2oc2c1oc1ccccc12,14.1 µM (active)
19,CS(=O)c1ccc(/C=C2\C=Cc3ccccc32)cc1 (stereo not drawn),1.26 µM (active)

row,Compound,Potency
1,COc1ccccc1/C=C/c1nc2ccccc2s1,3.97 µM (active)
2,Cc1ccc2c(c1)C/C(=C/c1ccc(N(C)C)cc1)C2=O,7.05 µM (active)
3,COC(=O)Nc1nc2ccc(C(=O)c3cccs3)cc2[nH]1,2.23 µM (active)
4,COc1ccc([C@H]2Cc3cc(O)cc(O)c3C(=O)O2)cc1O,11.2 µM (active)
5,CC(=O)OCC1=C[C@H]2[C@@H]3C(C)(C)[C@]3(OC(C)=O)C[C@@H](C)[C@]2(O)[C@@H]2C=C(C)C(=O)[C@@]2(O)C1,2.23 µM (active)
6,O=C(OCC(=O)N1CCc2ccccc2C1)c1c(F)cccc1Cl,9.96 µM (active)
7,Oc1ccc(/C=C/c2c(F)cccc2F)c2cccnc12,9.96 µM (active)
8,COc1ccc2cc(C[C@@H]3CC[C@@H](CO)O3)ccc2c1,12.5 µM (active)
9,Cc1cc(C(=O)COC(=O)c2cccnc2Cl)c(C)n1C,0.706 µM (active)
10,O=C(CSc1nnc(-c2ccc(F)cc2)o1)Nc1ccc(S(=O)(=O)N2CCCCCC2)cc1,inactive
11,Cc1sc(NC(=O)c2ccco2)c(C(c2cccnc2)N2CCN(c3ccc(F)cc3)CC2)c1C (stereo not drawn),inactive
12,CCc1ccc(OCC(=O)Nc2ccc(-c3nc4ccccc4o3)c(O)c2)cc1,14.1 µM (active)
13,COc1cccc([C@@H]2Oc3ccc(OC)cc3C(=O)[C@H]2OC(=O)NS(=O)(=O)c2ccc(C)cc2)c1,15.8 µM (active)
14,O=C(/C=C/C#Cc1cccc(NS(=O)(=O)c2ccccc2)c1)NO,3.15 µM (active)
15,O=C(CCN1C(=O)NC2(CCCC2)C1=O)Nc1ccc(-c2nc3ccccc3s2)cc1,0.706 µM (active)
16,CN(C)c1cccc(-c2nnc(N3CCC(C(N)=O)CC3)s2)c1,4.99 µM (active)
17,CC(=O)N(C)c1ccc(/C=C2\C=Cc3ccccc32)cc1,0.561 µM (active)
18,CC(C)C(=O)SCCCCCCC(=O)Nc1nc(-c2ccccc2)cs1,12.5 µM (active)
19,O=C1CCc2cc(NS(=O)(=O)c3ccccc3)cc3c2N1CCC3,inactive
